Test results from the supplement of paper PMC11732987, “Enantioselective OTUD7B fragment discovery through chemoproteomics screening and high-throughput optimisation” (Communications Chemistry, 2025).

How the values were obtained:
Assay in all cases: log2 ratio of Biotin-Ahx-Ub-VS probe labelling (compound/DMSO); higher = less target engagement, active = hit call of the paper (q ≤ 0.05, log2 ratio ≤ -1)
Settings in all cases: treatment time: 3 h
[1] = compound: CCC1N(CCc2sccc12)C(=O)CCl
Summary of the method: (§1)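 Compound at 50 or 200 µM, or DMSO, was applied for 3 h in triplicate to HEK293T lysate (495 µg per sample, Tris/CHAPS/IGEPAL buffer with protease inhibitors), after which Biotin-Ahx-Ub-VS was added at 0.5 µM final for 1 h. The labelled DUBs were pulled down with NeutrAvidin, digested with LysC and trypsin, and run by diaPASEF LC-MS/MS. Ratios are averaged base-two logs of compound over DMSO from median-normalised label-free quantities by unpaired t-test, counting only proteins with at least 2 unique peptides.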

[2] = compound: CN1c2ccccc2C(CS1(=O)=O)NC(=O)CCl
Summary of the method: as §1

[3] = compound: Cl.ClCC(=O)N1CCc2ncncc2C1
Summary of the method: as §1

[4] = compound: Cl.Cn1ncc2C(CCCc12)NC(=O)CCl
Summary of the method: as §1

[5] = compound: ClCC(=O)NC1CCOc2ccccc12
Summary of the method: as §1

[6] = compound: ClCC(=O)NC1CCCc2ccccc12
Summary of the method: (§2)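 Each value is an average ratio of compound to vehicle, calculated by unpaired t-test. Lysate from HEK293T cells (495 µg per sample) was incubated in triplicate with compound over a concentration range or vehicle for 3 h and then with Biotin-Ahx-Ub-VS (0.5 µM final) for 1 h. Probe-labelled deubiquitinases were captured on NeutrAvidin, digested and run by diaPASEF LC-MS/MS, with Spectronaut label-free quantities normalised to the global median. Ratios are log2, and only proteins with at least two unique peptides were used.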

[7] = compound: ClCC(=O)N[C@@H]1CCCc2ccccc12
Summary of the method: as §2

[8] = compound: ClCC(=O)N[C@H]1CCCc2ccccc12
Summary of the method: as §2

[9] = compound: CCC1N(CCc2cc(OC)c(Cl)cc12)C(=O)CCl
Summary of the method: as §1

[10] = compound: CCCC1N(CCc2cc(OC)c(OC)cc12)C(=O)CCl
Summary of the method: as §1

[11] = compound: CN(Cc1cccc(Br)c1)C(=O)CCl
Summary of the method: as §1

[12] = compound: CN(Cc1ccccc1)C(=O)CCl
Summary of the method: as §1

[13] = compound: COc1ccc(CN(C)C(=O)CCl)cc1
Summary of the method: as §1

[14] = compound: COc1cccc(CN(CCCc2ccccc2)C(=O)CCl)c1
Summary of the method: as §1

[15] = compound: ClCC(=O)N1CCc2cc(Cl)c(Cl)cc2C1
Summary of the method: as §1

[16] = compound: ClCC(=O)N1CCc2nc(ncc2C1)-c1ccccc1
Summary of the method: as §1

[17] = compound: ClCC(=O)N1CCc2nocc2C1
Summary of the method: as §1

[18] = compound: ClCC(=O)N1CCc2scc(Br)c2C1
Summary of the method: as §1

[19] = compound: ClCC(=O)NC(C1CCCC1)c1cccs1
Summary of the method: as §1

Measured: log2 ratio of Biotin-Ahx-Ub-VS probe labelling

USP54 (UniProt Q70EL1)
UniProt Q70EL1, sequence (Q70EL1 whole entry): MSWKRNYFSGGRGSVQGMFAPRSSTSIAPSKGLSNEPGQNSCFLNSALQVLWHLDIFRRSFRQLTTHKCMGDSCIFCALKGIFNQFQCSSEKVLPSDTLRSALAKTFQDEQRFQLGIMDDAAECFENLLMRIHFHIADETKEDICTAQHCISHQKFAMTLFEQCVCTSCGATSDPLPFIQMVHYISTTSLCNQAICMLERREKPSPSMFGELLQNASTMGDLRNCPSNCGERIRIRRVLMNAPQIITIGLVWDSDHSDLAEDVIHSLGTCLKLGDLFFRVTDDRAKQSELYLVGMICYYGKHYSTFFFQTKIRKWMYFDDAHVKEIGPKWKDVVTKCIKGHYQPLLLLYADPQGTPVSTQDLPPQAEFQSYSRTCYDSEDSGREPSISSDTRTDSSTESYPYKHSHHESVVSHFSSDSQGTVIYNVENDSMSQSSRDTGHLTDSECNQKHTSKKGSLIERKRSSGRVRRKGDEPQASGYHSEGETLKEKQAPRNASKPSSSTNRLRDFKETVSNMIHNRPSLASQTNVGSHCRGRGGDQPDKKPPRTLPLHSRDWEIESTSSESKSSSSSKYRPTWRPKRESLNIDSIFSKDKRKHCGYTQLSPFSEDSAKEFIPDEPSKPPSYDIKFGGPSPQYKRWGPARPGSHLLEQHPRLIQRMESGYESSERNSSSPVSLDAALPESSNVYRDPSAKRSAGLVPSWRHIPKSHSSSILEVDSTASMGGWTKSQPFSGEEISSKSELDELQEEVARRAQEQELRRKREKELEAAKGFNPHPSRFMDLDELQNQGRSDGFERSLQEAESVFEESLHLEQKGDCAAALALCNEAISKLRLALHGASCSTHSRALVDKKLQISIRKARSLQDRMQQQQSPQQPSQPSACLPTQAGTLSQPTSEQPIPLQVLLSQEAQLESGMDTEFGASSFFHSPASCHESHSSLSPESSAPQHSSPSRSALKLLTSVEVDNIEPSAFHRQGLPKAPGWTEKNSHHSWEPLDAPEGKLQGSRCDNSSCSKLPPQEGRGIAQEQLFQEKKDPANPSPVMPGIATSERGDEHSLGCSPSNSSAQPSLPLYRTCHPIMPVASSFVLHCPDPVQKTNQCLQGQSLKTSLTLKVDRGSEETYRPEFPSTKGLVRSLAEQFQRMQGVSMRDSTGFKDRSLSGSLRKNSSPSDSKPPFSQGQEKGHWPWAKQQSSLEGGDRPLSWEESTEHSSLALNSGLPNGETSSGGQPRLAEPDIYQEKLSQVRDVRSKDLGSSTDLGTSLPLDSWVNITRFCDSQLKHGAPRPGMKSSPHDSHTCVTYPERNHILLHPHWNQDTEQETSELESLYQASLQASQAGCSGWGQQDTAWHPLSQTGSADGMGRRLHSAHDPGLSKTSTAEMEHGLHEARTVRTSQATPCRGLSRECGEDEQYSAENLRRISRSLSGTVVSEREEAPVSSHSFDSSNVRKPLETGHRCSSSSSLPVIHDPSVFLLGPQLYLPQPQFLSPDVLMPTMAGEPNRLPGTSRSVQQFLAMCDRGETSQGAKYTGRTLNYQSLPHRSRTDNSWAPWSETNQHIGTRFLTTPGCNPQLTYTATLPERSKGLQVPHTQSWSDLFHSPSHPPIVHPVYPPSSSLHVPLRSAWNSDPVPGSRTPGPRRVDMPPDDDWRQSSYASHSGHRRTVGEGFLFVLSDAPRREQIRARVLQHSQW
inactive: [1]; compound concentration: 50uM 0.403 | [1]; compound concentration: 200uM -0.685 | [2]; compound concentration: 50uM 0.55 | [2]; compound concentration: 200uM -0.727 | [3]; compound concentration: 50uM 0.0984 | [4]; compound concentration: 50uM 0.166 | [5]; compound concentration: 50uM -0.806 | [5]; compound concentration: 200uM -0.859 | [6]; compound concentration: 0.78uM -0.349 | [6]; compound concentration: 1.56uM -0.87 | [6]; compound concentration: 3.13uM -0.672 | [6]; compound concentration: 25uM -0.646 | [6]; compound concentration: 50uM -0.519 | [6]; compound concentration: 100uM -0.598 | [6]; compound concentration: 200uM -0.947 | [7]; compound concentration: 0.78uM 0.232 | [7]; compound concentration: 1.56uM -0.0979 | [7]; compound concentration: 3.13uM -0.457 | [7]; compound concentration: 6.25uM -0.449 | [7]; compound concentration: 12.5uM -0.888 | [7]; compound concentration: 25uM 0.0566 | [7]; compound concentration: 50uM -0.582 | [7]; compound concentration: 100uM -0.163 | [7]; compound concentration: 200uM -0.256 | [8]; compound concentration: 0.78uM 0.15 | [8]; compound concentration: 3.13uM -0.564 | [8]; compound concentration: 6.25uM -0.753 | [8]; compound concentration: 12.5uM -0.0765 | [8]; compound concentration: 25uM -0.601 | [8]; compound concentration: 50uM -0.182 | [8]; compound concentration: 100uM 0.38 | [8]; compound concentration: 200uM -0.201 | [9]; compound concentration: 50uM -0.125 | [9]; compound concentration: 200uM -0.766 | [10]; compound concentration: 50uM -0.559 | [11]; compound concentration: 50uM 0.085 | [11]; compound concentration: 200uM -0.845 | [12]; compound concentration: 50uM -0.885 | [12]; compound concentration: 200uM -0.551 | [13]; compound concentration: 50uM -0.773 | [14]; compound concentration: 50uM -0.358 | [15]; compound concentration: 50uM -0.895 | [16]; compound concentration: 50uM -0.823 | [17]; compound concentration: 50uM -0.519 | [18]; compound concentration: 50uM -0.124 | [19]; compound concentration: 50uM 0.0591 | [19]; compound concentration: 200uM 0.198
active: [3]; compound concentration: 200uM -1.09 | [4]; compound concentration: 200uM -2.4 | [6]; compound concentration: 6.25uM -1.2 | [6]; compound concentration: 12.5uM -1.06 | [8]; compound concentration: 1.56uM -1.07 | [10]; compound concentration: 200uM -2.42 | [13]; compound concentration: 200uM -2.33 | [14]; compound concentration: 200uM -2.68 | [15]; compound concentration: 200uM -2.65 | [16]; compound concentration: 200uM -2.39 | [17]; compound concentration: 200uM -1.77 | [18]; compound concentration: 200uM -2.07

EIF3F (UniProt O00303)
UniProt O00303, sequence (O00303 whole entry): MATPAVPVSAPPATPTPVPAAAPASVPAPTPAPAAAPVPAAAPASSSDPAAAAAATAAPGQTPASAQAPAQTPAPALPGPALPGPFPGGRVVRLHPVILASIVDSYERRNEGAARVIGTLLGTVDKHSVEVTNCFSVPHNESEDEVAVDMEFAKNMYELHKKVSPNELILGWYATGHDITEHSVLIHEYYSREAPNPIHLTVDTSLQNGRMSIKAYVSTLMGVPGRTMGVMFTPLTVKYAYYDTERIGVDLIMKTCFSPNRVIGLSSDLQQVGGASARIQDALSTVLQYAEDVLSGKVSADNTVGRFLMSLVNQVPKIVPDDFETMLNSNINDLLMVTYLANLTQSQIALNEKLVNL
inactive: [1]; compound concentration: 50uM -0.16 | [1]; compound concentration: 200uM -0.05 | [2]; compound concentration: 50uM -0.111 | [2]; compound concentration: 200uM -0.0123 | [3]; compound concentration: 50uM 0.026 | [3]; compound concentration: 200uM -0.017 | [4]; compound concentration: 50uM -0.0544 | [4]; compound concentration: 200uM -0.232 | [5]; compound concentration: 50uM -0.204 | [5]; compound concentration: 200uM 0.0458 | [6]; compound concentration: 0.78uM -0.0827 | [6]; compound concentration: 1.56uM 0.0402 | [6]; compound concentration: 3.13uM -0.164 | [6]; compound concentration: 6.25uM -0.148 | [6]; compound concentration: 12.5uM 0.141 | [6]; compound concentration: 25uM -0.0954 | [6]; compound concentration: 50uM -0.209 | [6]; compound concentration: 100uM -0.401 | [6]; compound concentration: 200uM -0.0132 | [7]; compound concentration: 0.78uM -0.295 | [7]; compound concentration: 1.56uM 0.0826 | [7]; compound concentration: 3.13uM -0.0906 | [7]; compound concentration: 6.25uM -0.461 | [7]; compound concentration: 12.5uM -0.244 | [7]; compound concentration: 25uM -0.214 | [7]; compound concentration: 50uM -0.034 | [7]; compound concentration: 100uM 0.00457 | [7]; compound concentration: 200uM 0.0644 | [8]; compound concentration: 0.78uM -0.0754 | [8]; compound concentration: 1.56uM -0.0584 | [8]; compound concentration: 3.13uM -0.182 | [8]; compound concentration: 6.25uM 0.0402 | [8]; compound concentration: 12.5uM -0.0792 | [8]; compound concentration: 25uM -0.00315 | [8]; compound concentration: 50uM -0.0696 | [8]; compound concentration: 100uM -0.0985 | [8]; compound concentration: 200uM -0.313 | [9]; compound concentration: 50uM -0.015 | [9]; compound concentration: 200uM -0.16 | [10]; compound concentration: 50uM -0.0996 | [10]; compound concentration: 200uM 0.154 | [11]; compound concentration: 50uM -0.146 | [11]; compound concentration: 200uM -0.0144 | [12]; compound concentration: 50uM 0.12 | [12]; compound concentration: 200uM 0.117 | [13]; compound concentration: 50uM -0.317 | [13]; compound concentration: 200uM -0.0894 | [14]; compound concentration: 50uM -0.0548 | [14]; compound concentration: 200uM -0.0324 | [15]; compound concentration: 50uM -0.117 | [15]; compound concentration: 200uM -0.406 | [16]; compound concentration: 50uM -0.18 | [16]; compound concentration: 200uM 0.268 | [17]; compound concentration: 50uM -0.16 | [17]; compound concentration: 200uM 0.0551 | [18]; compound concentration: 50uM -0.352 | [18]; compound concentration: 200uM -0.162 | [19]; compound concentration: 50uM 0.0245 | [19]; compound concentration: 200uM -0.0374

USP9X (UniProt Q93008)
UniProt Q93008, sequence (Q93008 whole entry): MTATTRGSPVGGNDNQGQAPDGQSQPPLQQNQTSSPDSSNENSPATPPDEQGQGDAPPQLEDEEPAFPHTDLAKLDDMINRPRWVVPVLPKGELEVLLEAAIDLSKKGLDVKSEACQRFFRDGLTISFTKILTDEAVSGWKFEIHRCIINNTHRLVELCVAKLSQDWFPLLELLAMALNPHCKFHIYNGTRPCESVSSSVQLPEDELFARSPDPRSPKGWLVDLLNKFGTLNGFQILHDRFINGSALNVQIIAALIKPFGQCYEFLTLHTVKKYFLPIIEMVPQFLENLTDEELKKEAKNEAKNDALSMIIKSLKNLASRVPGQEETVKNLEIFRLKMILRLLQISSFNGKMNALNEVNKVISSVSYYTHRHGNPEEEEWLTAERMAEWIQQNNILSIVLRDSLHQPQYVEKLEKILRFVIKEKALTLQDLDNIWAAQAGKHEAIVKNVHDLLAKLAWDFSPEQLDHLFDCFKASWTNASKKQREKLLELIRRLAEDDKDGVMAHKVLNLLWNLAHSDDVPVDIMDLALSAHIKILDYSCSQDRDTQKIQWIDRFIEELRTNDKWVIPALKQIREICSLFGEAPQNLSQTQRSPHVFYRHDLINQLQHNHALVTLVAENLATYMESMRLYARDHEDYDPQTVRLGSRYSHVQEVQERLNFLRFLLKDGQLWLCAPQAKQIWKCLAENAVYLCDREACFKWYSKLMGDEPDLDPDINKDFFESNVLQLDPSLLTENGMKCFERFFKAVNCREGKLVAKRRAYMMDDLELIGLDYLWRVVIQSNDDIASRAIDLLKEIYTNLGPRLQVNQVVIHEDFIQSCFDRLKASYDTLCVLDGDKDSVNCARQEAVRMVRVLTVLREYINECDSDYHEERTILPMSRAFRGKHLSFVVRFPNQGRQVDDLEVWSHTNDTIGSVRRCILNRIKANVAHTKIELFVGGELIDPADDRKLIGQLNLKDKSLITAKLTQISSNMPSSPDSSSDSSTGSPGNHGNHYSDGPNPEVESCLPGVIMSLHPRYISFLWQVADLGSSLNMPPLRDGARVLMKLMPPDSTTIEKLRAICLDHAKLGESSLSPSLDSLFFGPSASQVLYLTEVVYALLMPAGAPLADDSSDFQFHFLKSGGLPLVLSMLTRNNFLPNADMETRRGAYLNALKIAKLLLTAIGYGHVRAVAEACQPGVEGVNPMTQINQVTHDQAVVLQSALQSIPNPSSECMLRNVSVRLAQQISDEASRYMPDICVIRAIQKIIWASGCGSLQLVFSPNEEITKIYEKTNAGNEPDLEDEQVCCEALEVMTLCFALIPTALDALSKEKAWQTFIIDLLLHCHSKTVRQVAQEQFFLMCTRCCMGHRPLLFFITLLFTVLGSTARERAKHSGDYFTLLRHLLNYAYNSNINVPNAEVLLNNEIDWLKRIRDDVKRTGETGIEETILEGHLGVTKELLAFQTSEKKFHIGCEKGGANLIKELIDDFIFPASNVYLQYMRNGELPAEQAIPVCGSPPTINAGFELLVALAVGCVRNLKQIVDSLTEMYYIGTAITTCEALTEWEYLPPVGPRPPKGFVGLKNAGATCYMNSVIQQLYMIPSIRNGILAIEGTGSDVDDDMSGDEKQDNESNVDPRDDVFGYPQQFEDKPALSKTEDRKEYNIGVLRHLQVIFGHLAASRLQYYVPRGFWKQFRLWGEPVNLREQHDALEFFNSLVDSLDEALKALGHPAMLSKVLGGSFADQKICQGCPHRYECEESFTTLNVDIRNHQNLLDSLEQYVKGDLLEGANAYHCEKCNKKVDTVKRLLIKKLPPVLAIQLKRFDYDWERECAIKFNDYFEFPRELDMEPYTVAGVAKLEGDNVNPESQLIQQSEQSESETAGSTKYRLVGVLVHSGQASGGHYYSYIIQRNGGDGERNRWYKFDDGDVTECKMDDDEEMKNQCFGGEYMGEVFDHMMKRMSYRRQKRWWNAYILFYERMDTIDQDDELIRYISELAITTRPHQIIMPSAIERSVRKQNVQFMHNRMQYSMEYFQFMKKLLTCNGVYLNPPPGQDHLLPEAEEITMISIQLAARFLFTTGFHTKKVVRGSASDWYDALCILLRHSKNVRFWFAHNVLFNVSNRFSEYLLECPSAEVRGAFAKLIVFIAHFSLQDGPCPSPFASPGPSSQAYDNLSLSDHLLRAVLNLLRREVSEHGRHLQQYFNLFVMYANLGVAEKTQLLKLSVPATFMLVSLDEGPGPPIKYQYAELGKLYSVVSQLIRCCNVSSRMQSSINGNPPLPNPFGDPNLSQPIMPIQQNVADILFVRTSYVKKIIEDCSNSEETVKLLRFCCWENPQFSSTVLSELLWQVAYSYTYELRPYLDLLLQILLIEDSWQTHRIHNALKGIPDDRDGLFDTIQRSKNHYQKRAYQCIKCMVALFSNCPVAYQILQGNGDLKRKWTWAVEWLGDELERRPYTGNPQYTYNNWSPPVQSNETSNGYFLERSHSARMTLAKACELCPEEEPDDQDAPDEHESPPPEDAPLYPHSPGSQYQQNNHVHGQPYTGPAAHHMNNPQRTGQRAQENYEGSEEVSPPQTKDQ
active: [14]; compound concentration: 200uM -1.31 | [15]; compound concentration: 200uM -1.96 | [18]; compound concentration: 200uM -1.13
inactive: [1]; compound concentration: 50uM -0.0428 | [1]; compound concentration: 200uM -0.401 | [2]; compound concentration: 50uM -0.081 | [2]; compound concentration: 200uM -0.107 | [3]; compound concentration: 50uM -0.026 | [3]; compound concentration: 200uM -0.376 | [4]; compound concentration: 50uM 0.251 | [4]; compound concentration: 200uM 0.139 | [5]; compound concentration: 50uM 0.133 | [5]; compound concentration: 200uM -0.133 | [6]; compound concentration: 0.78uM -0.00765 | [6]; compound concentration: 1.56uM 0.093 | [6]; compound concentration: 3.13uM -0.0291 | [6]; compound concentration: 6.25uM 0.0092 | [6]; compound concentration: 12.5uM -0.0222 | [6]; compound concentration: 25uM -0.0898 | [6]; compound concentration: 50uM -0.0629 | [6]; compound concentration: 100uM -0.0253 | [6]; compound concentration: 200uM -0.0679 | [7]; compound concentration: 0.78uM -0.0702 | [7]; compound concentration: 1.56uM 0.0356 | [7]; compound concentration: 3.13uM 0.00372 | [7]; compound concentration: 6.25uM -0.00489 | [7]; compound concentration: 12.5uM -0.0481 | [7]; compound concentration: 25uM -0.0408 | [7]; compound concentration: 50uM -0.128 | [7]; compound concentration: 100uM -0.121 | [7]; compound concentration: 200uM -0.242 | [8]; compound concentration: 0.78uM -0.0701 | [8]; compound concentration: 1.56uM 0.0195 | [8]; compound concentration: 3.13uM 0.0203 | [8]; compound concentration: 6.25uM 0.0759 | [8]; compound concentration: 12.5uM -0.0293 | [8]; compound concentration: 25uM -0.0731 | [8]; compound concentration: 50uM -0.0138 | [8]; compound concentration: 100uM -0.119 | [8]; compound concentration: 200uM -0.256 | [9]; compound concentration: 50uM -0.0734 | [9]; compound concentration: 200uM -0.969 | [10]; compound concentration: 50uM -0.249 | [10]; compound concentration: 200uM -0.82 | [11]; compound concentration: 50uM -0.128 | [11]; compound concentration: 200uM -0.446 | [12]; compound concentration: 50uM -0.193 | [12]; compound concentration: 200uM -0.435 | [13]; compound concentration: 50uM -0.101 | [13]; compound concentration: 200uM -0.202 | [14]; compound concentration: 50uM -0.221 | [15]; compound concentration: 50uM -0.225 | [16]; compound concentration: 50uM 0.0933 | [16]; compound concentration: 200uM -0.622 | [17]; compound concentration: 50uM -0.15 | [17]; compound concentration: 200uM -0.284 | [18]; compound concentration: 50uM -0.229 | [19]; compound concentration: 50uM -0.00568 | [19]; compound concentration: 200uM -0.248
